Reference: PubChem BioAssay (NCATS)
Inconclusive results are not listed. Active and inactive are the calls of the source. Unless noted, the call rests on the fitted dose curve; in most records, active means well fitted curve in the direction sought with a large enough effect; inconclusive means small, poorly fitted or top-dose-only effect, or another doubt; inactive means no such curve, though single readings can be large; an effect the other way counts as inactive or inconclusive.

Columns and labels:
[1] = test system: Zika virus NS2B-NS3 protease (linked construct); assay: Primary screen NINDS Rhodamine qHTS for Zika virus inhibitors (AID 1347160)
Summary of the method: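 Percent inhibition, normalized to uninhibited and enzyme-free controls, is fitted to a 4-parameter Hill equation. Fluorescence change comes from a 15-min cleavage of 1.5 microM bis-peptide Rhodamine110 substrate by 25 nM linked NS2B-NS3 at room temperature.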

[2] = OV-KATE Cancer Cell Toxicity qHTS against the NCATS CANVASS Library (AID 1347345)
Summary of the method: (§1)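 Step one: seed 1000 cells per well. Step two: incubate 4 h. Step three: add test compounds in 11 concentrations. Step four: culture 72 h, then add CellTiter-Glo and record luminescence after 15min.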

[3] = HPAF-II Cancer Cell Toxicity qHTS against the NCATS CANVASS Library (AID 1347346)
Summary of the method: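 Luminescence from CellTiter-Glo, added after 72 h compound exposure and a 15 min room-temperature incubation, served as the viability readout. HPAF-II cells (1000/well) received an 11-point concentration series.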

[4] = UWB1.289 Cancer Cell Toxicity qHTS against the NCATS CANVASS Library (AID 1347347)
Summary of the method: as §1

[5] = OV-SAHO Cancer Cell Toxicity qHTS against the NCATS CANVASS Library (AID 1347348)
Summary of the method: as §1

[6] = Panc-1005 Cancer Cell Toxicity qHTS against the NCATS CANVASS Library (AID 1347349)
Summary of the method: as §1

[7] = SW1088 Cancer Cell Toxicity qHTS against the NCATS CANVASS Library (AID 1347350)
Summary of the method: as §1

[8] = COV-362 Cancer Cell Toxicity qHTS against the NCATS CANVASS Library (AID 1347352)
Summary of the method: (§2)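 Luminescent ATP read-out (CellTiter-Glo, 15min at room temperature) measures survival after cells face an 11-point compound series for 72 hours at 37 degrees C/5% CO2.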

[9] = A2780 Cisplatin Sensitive Ovarian Cancer Cell Toxicity qHTS against the NCATS CANVASS Library (AID 1347353)
Summary of the method: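 Luminescent ATP content (ATPLite, 10 min at room temperature) served as the read-out after cells had been exposed to compounds for 72 hours at 37 °C. Dosing followed an 11-point concentration series.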

[10] = UWB1.289-WTBRCA1 Cancer Cell Toxicity qHTS against the NCATS CANVASS Library (AID 1347354)
Summary of the method: as §2

[11] = HPAF-II 24hr Apoptosis Induction qHTS against the NCATS CANVASS Library (AID 1347356)
Summary of the method: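 Luminescent caspase-3/7 signal (DEVD substrate, Caspase-Glo) served as read-out, taken 15 min after reagent addition to HPAF-II cells exposed 24 h to compounds.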

[12] = HEK293 18hr Apoptosis Induction qHTS against the NCATS CANVASS Library (AID 1347357)
Summary of the method: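 Natural products applied to HEK293 for 18 hr; Caspase-Glo 3/7 readout.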

[13] = HEK293 24hr Apoptosis Induction qHTS against the NCATS CANVASS Library (AID 1347359)
Summary of the method: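 HEK293 cells, 500 per well, exposed to an 11-point compound series for 24 hours at 37 degrees C. Caspase 3/7 activity read by Caspase-Glo luminescence (DEVD substrate) after 15 min at room temperature.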

[14] = test system: NAD(P)H diaphorase (Clostridium kluyveri); assay: Diaphorse counterscreen qHTS: Assay Interference Panel against the NCATS CANVASS Library (AID 1347362)
Summary of the method: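 Clostridium kluyveri diaphorase in PBS + 0.01% Tween-20 preincubated 15 min with compounds. Resazurin and NADH then added for 5 min at room temperature in the dark; resorufin fluorescence read (ex 525, em 598).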

[15] = target: Luciferin 4-monooxygenase (Photinus pyralis) (UniProt P08659); assay: Firefly luciferase counterscreen qHTS: Assay Interference Panel against the NCATS CANVASS Library (AID 1347363)
Summary of the method: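 Purified P. pyralis luciferase (0.04 ug/mL, 4x reagent) added to Tris-acetate buffer with 0.013 mM D-luciferin, 0.013 mM ATP and 13.3 mM Mg-acetate; compounds preincubated 15 min, then luminescence read after 5 min, RT.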

[16] = SDT Cancer Cell Toxicity qHTS against the NCATS CANVASS Library (AID 1347365)
Summary of the method: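 qHTS, SDT dog glioma line, 500 cells/well; cpds 11 pts; 72 hr, 37C, 5% CO2; CellTiterGlo ATP luminescence.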

[17] = KB-3-1 Cancer Cell Toxicity qHTS against the NCATS CANVASS Library (AID 1347366)
Summary of the method: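 Cytotoxicity toward KB-3-1 cells (500/well, DMEM + 10% FBS) was scored by CellTiter-Glo luminescence following 72 hr exposure at 37C, with bortezomib titrated as control.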

[18] = G06 Cancer Cell Toxicity qHTS against the NCATS CANVASS Library (AID 1347368)
Summary of the method: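 Dog G06 glioma line, 500 cells/well; cpds pin-transferred, 11-pt; 72 hr, 37C/5% CO2; CellTiterGlo luminescence (ATP) endpoint.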

[19] = MCF7 Cancer Cell Toxicity qHTS against the NCATS CANVASS Library (AID 1347369)
Summary of the method: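 This 72 hr qHTS scored MCF7 viability by CellTiterGlo luminescence, with 500 cells/well; bortezomib titration ran as control.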

[20] = qHTS for ATAD5 Antagonist screened against the NCATS CANVASS Library (AID 1347370)
Summary of the method: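 HEK293T cells with stably integrated ATAD5-luciferase reporter, 2000/well, 5 h attachment; compounds plus 10 µM 5-fluorouridine, 16 h at 37 °C. Luciferase luminescence read, with CellTiter-Fluor viability read first.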

[21] = J3T Cancer Cell Toxicity qHTS against the NCATS CANVASS Library (AID 1347371)
Summary of the method: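 Cells plated at 500 per well, compounds pin-transferred, plates incubated 72 hr at 37C, then CellTiterGlo added and luminescence read to measure ATP content.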

[22] = target: Nuclear receptor subfamily 1 group I member 3 (Homo sapiens) (UniProt Q14994); assay: qHTS for Constitutive Androstane Receptor (CAR) Antagonist screened against the NCATS CANVASS Library (AID 1347372)
Summary of the method: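 HepG2 cells stably carrying hCAR and CYP2B6-2.2kb luciferase reporter, 2500 cells/well, compound with 50 nM CITCO agonist for 24hr at 37C. ONE-Glo luminescence measured CAR activity; CellTiter-Fluor read viability.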

[23] = target: Nuclear receptor subfamily 1 group I member 3 (Homo sapiens) (UniProt Q14994); assay: qHTS for Constitutive Androstane Receptor (CAR) Agonist screened against the NCATS CANVASS Library (AID 1347373)
Summary of the method: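 HepG2-hCAR-CYP2B6 cells, 2500/well, attached 4hr; cpd + PK11195 1.5uM final; 24hr 37C 5% CO2. CellTiter-Fluor viability read, then ONE-Glo luminescence for CAR activation.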

[24] = qHTS for Hypoxia signaling pathway (HIF-1) antagonists against the NCATS CANVASS Library (AID 1347374)
Summary of the method: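 HRE-bla ME-180 cells in medium with 0.5% dialyzed FBS received compounds (11-point series) plus CoCl2 (60 uM addition stock) for 17 hrs at 37C. Beta-lactamase activity read with CCF4 (405 nm ex, 460/530 nm em); CellTiter-Glo viability measured in same wells.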

[25] = qHTS for Inflammasome Signaling Inhibitors: IL-1-beta AlphaLISA screen against the NCATS CANVASS Library (AID 1347379)
Summary of the method: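 THP-1 cells pretreated 1 hr with compound (up to 57.5 uM final), then stimulated with LPS (250 ng/mL final) and ATP (1.25 mM final). Secreted IL-1B measured by AlphaLISA after 16 hr; glyburide as positive control.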

[26] = qHTS for Antimalaria activity screened against the NCATS CANVASS Library (AID 1347380)
Summary of the method: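 Dd2 strain, infected erythrocytes 2.5% Hct final / 0.3% parasitemia. 11-pt qHTS titration, 72 h, 37C, 5% O2, 5% CO2. Lysis buffer + SYBR Green, 18 h, fluorescence 485/535 nm.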

[27] = Inflammasome Signaling qHTS Counterscreen: IL-1-beta AlphaLISA counterscreen against the NCATS CANVASS Library (AID 1347381)
Summary of the method: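 Cell-free interference check: compounds added to medium spiked with 4 pg purified IL-1β. Anti-IL-1β acceptor beads (6 ug/mL) with 0.6 nM biotinylated antibody added for 1 h at RT, then streptavidin donor beads (24 ug/mL) for 30 min in the dark. AlphaLISA read at 680/615 nm.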

[28] = Cytotoxicity qHTS for assessment of Hepg2 cells membrane integrity screened against the NCATS CANVASS Library (AID 1347387)
Summary of the method: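 qHTS, 11-pt conc. series, 0.59 nM - 46 uM final; HepG2 2000 cells/well, overnight attachment; 5 hr compound exposure 37C/5% CO2; CytoTox-ONE, 10 min RT; fluorescence ex560/em590 = LDH from damaged membranes.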

[29] = qHTS for Activators of p53 Stress Response Pathway screened against the NCATS CANVASS Library (AID 1347388)
Summary of the method: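 p53RE-bla HCT-116 cells (4000/well) were pre-incubated for 5 h, then treated with compound (11 points) for 16 h at 37C. After 2 h with CCF4, the 460/530 nm ratio gave reporter activation; CellTiter-Glo measured viability.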

[30] = qHTS assay for small molecule disruptors of mitochondrial membrane potential screened against the NCATS CANVASS Library (AID 1347389)
Summary of the method: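 HepG2, 2,000 cells/well, attached overnight; compound 1 hr, 37C, 5% CO2; Mito-MPS dye 30 min, 37C; fluorescence 535 nm (monomer) and 590 nm (aggregate); decreased 590/535 ratio = depolarization.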

[31] = Secretion counterscreen for inhibitors of the SERCaMP assay screened against the NCATS CANVASS Library (AID 1347390)
Summary of the method: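 Natural products are titrated in an 11-point series up to 77 uM onto SH-SY5Y-GLuc STOP cells for 20 h. Secreted reporter activity is measured as coelenterazine-driven luminescence, with Brefeldin A on each plate.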

[32] = qHTS for activators of Nrf2/ARE signaling pathway screened against the NCATS CANVASS Library (AID 1347391)
Summary of the method: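 Plate ARE-bla HepG2 cells at 2000/well and let them settle 5 h. Pin-transfer compounds in DMSO, incubate 16 h at 37C. Load CCF4 for 2 h at room temperature and read blue/green fluorescence.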

[33] = qHTS for activators of dead-cell proteases activity screened against the NCATS CANVASS Library (AID 1347392)
Summary of the method: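 HepG2 cells, 2000/well, attached 18 h at 37C, then exposed to compounds (11-point qHTS) for 5 h. Dead-cell protease release read as luminescence from cell-impermeant AAF-aminoluciferin substrate after 15 min at room temperature.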

[34] = qHTS for inhibitors of ER calcium dysfunction: SERCaMP assay screened against the NCATS CANVASS Library (AID 1347393)
Summary of the method: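 SH-SY5Y GLuc-SERCaMP, 1000 cells/well, 4 h attach; cpd 16 h, 37C/5% CO2; thapsigargin (added as 6x 600 nM) 4 h; coelenterazine; luminescence. Reduced reporter release = ER Ca stabilization.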

[35] = Vero-766 cells viability qHTS against the NCATS CANVASS Library: Counterscreen for Zika virus inhibition assay (AID 1347394)
Summary of the method: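 Counterscreen for toxicity: Vero 766 cells exposed 72 h to an 11-point compound series, viability by CellTiter-Glo.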

[36] = qHTS for inhibitors of Wild type Zika virus screened against the NCATS CANVASS Library (AID 1347396)
Summary of the method: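 Using ATP-based luminescence (CellTiter Glo), this screen scores rescue of Vero 766 cells from wild-type Zika killing at 72 h post-infection. Compounds are tested in a concentration series.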

[37] = qHTS for inhibitors of Rabies Virus screened against the NCATS CANVASS Library (AID 1347402; calls by dose curve)

Measured: Potency

Nuclear receptor subfamily 1 group I member 3 (Homo sapiens), sequence (Q14994 whole entry, looked up): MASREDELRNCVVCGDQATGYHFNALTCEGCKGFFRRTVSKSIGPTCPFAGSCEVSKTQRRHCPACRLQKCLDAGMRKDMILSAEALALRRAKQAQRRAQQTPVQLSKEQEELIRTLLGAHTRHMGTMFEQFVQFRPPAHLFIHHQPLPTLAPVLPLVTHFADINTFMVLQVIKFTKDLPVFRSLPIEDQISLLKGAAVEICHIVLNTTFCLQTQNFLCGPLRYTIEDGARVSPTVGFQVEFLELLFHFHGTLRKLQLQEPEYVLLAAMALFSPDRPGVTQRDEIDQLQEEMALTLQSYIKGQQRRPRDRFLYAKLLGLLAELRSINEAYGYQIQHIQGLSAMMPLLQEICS
Luciferin 4-monooxygenase (Photinus pyralis), sequence (P08659 whole entry, looked up): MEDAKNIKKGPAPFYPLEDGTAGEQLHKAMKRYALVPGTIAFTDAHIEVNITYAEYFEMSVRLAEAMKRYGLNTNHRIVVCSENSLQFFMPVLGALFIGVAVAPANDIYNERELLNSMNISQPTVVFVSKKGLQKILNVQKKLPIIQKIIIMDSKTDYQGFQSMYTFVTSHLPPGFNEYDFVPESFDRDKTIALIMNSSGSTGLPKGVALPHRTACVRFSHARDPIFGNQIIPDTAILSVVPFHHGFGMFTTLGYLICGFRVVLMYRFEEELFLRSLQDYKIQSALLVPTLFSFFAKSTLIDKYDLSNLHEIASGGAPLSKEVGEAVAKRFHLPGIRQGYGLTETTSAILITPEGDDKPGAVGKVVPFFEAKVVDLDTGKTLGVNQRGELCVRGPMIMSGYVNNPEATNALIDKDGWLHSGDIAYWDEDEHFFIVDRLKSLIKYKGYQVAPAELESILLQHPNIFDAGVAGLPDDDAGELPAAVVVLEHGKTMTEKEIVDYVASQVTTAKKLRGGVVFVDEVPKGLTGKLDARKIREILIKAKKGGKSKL

CCC[C@H]1CC[C@H]2[C@H](C)CCC[C@H]2N1
inactive: all assays above
